Measurements from PubChem BioAssay (NCATS).
Several values for one entry are separate records, joined by “and”; a condition that tells them apart may be missing. Equal values may be shown once. Inconclusive results are not listed. Some compounds were tested as several samples or in several runs, with calls that do not always agree. Activity calls are given as the source filed them. Unless noted, calls come from the whole dose curve; as a rule, active = well fitted curve in either direction with a large enough effect (not every such curve was filed as active); inconclusive = small, poorly fitted or top-dose-only effect, or another doubt; inactive = flat fitted curve, though single readings scatter.

What was measured:
[1] = biological target: Lysosomal acid glucosylceramidase (Homo sapiens) (UniProt P04062); experiment: Glucocerebrosidase-p2 (AID 348; in the data active = potency below about 10 µM; note: potency is the fitted concentration of half-maximal effect); details: purified GBA, blue fluorogenic substrate, 40 min
Chain of Lysosomal acid glucosylceramidase (Homo sapiens) (P04062 whole entry, looked up): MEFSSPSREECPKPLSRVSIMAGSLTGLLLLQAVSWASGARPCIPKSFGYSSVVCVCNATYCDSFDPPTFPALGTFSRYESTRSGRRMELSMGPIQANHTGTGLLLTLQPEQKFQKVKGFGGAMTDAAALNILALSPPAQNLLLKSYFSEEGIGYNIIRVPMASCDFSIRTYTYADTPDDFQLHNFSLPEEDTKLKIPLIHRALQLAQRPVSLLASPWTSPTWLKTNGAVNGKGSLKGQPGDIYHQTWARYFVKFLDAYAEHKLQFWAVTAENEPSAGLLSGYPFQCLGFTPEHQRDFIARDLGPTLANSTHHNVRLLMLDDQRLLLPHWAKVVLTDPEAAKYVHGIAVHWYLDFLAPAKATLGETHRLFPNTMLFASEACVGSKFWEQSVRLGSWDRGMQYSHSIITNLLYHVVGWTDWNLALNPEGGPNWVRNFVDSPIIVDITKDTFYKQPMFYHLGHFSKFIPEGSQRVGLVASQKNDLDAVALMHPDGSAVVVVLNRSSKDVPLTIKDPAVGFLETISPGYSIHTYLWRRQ
Outline: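 Compounds titrated from 0.6 nM upwards against 0.2 nM enzyme in pH 5.9 citric acid/KH2PO4, taurocholate, tween-20; blue fluorogenic substrate 80 uM, 40 min room temperature, stopped and read Ex 365/Em 440 for AC50.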

[2] = biological target: Glucocorticoid receptor (Homo sapiens) (UniProt P04150); experiment: GR-GFP Redistribution (AID 450;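 active = compounds whose dose series gives a full or clear partial fitted curve of increased nuclear translocation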; note: potency is the fitted concentration of half-maximal effect); details: U2OS GR-GFP nuclear translocation, laser cytometry, 2 h
Chain of Glucocorticoid receptor (Homo sapiens) (P04150 whole entry, looked up, the tested form may be a part): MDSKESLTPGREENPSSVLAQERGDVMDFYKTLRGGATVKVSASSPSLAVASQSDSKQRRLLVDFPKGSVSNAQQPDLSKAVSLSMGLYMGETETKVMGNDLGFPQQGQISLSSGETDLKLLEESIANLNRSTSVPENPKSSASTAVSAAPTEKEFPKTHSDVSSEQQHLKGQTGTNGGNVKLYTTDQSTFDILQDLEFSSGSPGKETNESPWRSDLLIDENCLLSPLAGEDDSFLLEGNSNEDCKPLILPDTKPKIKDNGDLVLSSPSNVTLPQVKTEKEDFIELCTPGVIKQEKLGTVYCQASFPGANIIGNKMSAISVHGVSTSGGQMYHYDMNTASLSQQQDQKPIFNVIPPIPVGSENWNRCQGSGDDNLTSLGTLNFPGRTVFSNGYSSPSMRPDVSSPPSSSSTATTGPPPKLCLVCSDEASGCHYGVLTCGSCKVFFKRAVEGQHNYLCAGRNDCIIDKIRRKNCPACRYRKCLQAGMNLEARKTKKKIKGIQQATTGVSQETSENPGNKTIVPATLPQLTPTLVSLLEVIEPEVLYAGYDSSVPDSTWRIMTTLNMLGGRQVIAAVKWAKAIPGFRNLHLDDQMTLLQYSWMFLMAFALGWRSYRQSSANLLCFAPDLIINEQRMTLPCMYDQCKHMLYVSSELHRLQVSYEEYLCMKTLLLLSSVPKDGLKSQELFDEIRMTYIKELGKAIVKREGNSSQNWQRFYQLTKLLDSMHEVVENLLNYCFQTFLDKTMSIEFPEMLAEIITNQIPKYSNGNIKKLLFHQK

[3] = biological target: Glucocorticoid receptor (Homo sapiens) (UniProt P04150); experiment: GR-EFC Redistribution (AID 451; calls by dose curve; note: potency is the fitted concentration of half-maximal effect); details: CHO-K1 GR-EFC translocation, beta-gal luminescence, 2 h
Outline: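 CHO-K1 cells stably expressing nuclear-localized β-gal enzyme acceptor and GR fused C-terminally to the enzyme donor fragment; ligand-driven nuclear translocation restores β-gal by complementation. Compounds titrated up to 46 uM final, 2 h at 37 °C; luminescence read.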

[4] = biological target: Mitogen-activated protein kinase 10 (Mus musculus) (UniProt Q61831); experiment: JNK3 AlphaScreen Assay (AID 530); details: JNK3 lysate, c-Jun phosphorylation; series mostly up to 11.4 µM;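 note: kinase came from lysate of stimulated human HepG2 cells; signal reports phosphorylation of biotinylated GST-cJun 1-79 at Ser73 with 10 µM ATP; % is set by controls: 0 for no effect and ±100 for the full control effect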
Outline: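 Inhibitors reduce antibody binding to phosphorylated biotin-cJun, lowering AlphaScreen luminescence. Lysates from HepG2 cells pre-activated by IL-1beta plus TNF-alpha supplied JNK3; compounds were titrated.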

[5] = biological target: 3',5'-cyclic-AMP phosphodiesterase 4B (Homo sapiens) (UniProt Q07343); experiment: qHTS Assay for Inhibitors of PDE-IV (AID 607; active = well fitted activation curve with a large enough effect in the main read-out, with a control signal flat, not every such curve was filed as active; note: potency is the fitted concentration of half-maximal effect); details: HEK293 ACTOne CNG channel cells, membrane potential fluorescence; series mostly up to 22.9 µM
Chain of 3',5'-cyclic-AMP phosphodiesterase 4B (Homo sapiens) (Q07343 whole entry, looked up): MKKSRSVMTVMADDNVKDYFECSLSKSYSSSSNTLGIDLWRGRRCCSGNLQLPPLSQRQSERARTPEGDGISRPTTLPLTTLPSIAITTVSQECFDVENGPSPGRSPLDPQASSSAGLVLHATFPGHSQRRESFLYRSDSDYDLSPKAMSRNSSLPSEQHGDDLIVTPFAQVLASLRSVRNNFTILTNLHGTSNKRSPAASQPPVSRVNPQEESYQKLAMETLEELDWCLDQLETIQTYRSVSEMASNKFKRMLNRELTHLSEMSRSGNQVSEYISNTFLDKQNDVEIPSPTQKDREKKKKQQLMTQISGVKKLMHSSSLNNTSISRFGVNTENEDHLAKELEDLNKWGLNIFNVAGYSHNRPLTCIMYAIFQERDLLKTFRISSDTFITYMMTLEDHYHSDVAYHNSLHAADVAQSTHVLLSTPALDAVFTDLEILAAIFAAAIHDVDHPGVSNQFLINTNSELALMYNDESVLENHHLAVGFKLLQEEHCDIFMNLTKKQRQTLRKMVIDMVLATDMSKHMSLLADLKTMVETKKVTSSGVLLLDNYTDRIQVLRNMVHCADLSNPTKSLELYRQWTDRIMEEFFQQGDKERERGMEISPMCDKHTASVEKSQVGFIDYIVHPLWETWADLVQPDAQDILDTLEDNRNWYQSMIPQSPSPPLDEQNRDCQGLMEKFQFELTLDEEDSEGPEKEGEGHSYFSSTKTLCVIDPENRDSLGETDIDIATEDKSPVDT
Outline: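 Live HEK293 cells with a modified cyclic nucleotide-gated (CNG) channel report intracellular cAMP via membrane-potential dye fluorescence (ex 535/em 590 nm). Endogenous PDE-IV was targeted. Compounds were tested at up to 22.9 uM final; RO 20-1724 100 uM served as control.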

[6] = AP1 Signaling Pathway (AID 357); details: ME-180 AP-1-bla reporter, EGF-induced, beta-lactamase ratio, 5 h;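 note: ME-180 reporter cells stimulated with EGF at its EC50 level; % is set by controls: 0 for no effect and ±100 for the full control effect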
Outline: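 Beta-lactamase reporter under AP-1 response element, ME-180 background. Stimulus: EC50 EGF. Compound exposure 5 h, 37 °C. Detection: CCF4, 2.5 h RT, 460/530 nm. Values: AC50 from titration.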

[7] = biological target: Cytochrome P450 1A2 (Homo sapiens) (UniProt P05177); experiment: p450-cyp1a2 (AID 410; calls by dose curve;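 note: -100% = full effect of reference inhibitor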); details: recombinant CYP1A2, luciferin-ME demethylation, luminescence; series mostly up to 11.4 µM
Chain of Cytochrome P450 1A2 (Homo sapiens) (P05177 whole entry, looked up): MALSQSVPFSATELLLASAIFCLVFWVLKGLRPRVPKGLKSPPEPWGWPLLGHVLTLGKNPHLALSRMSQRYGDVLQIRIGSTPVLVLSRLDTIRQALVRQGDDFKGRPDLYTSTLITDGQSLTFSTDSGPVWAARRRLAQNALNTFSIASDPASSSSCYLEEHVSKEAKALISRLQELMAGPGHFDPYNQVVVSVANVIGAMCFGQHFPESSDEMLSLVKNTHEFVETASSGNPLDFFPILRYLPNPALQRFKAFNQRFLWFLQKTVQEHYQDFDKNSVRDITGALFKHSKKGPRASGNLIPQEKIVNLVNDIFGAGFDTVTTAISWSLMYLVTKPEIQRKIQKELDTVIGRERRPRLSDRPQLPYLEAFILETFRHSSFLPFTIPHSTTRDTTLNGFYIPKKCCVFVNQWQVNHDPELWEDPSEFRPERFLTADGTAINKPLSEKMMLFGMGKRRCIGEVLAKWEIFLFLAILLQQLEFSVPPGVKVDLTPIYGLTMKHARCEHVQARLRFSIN
Outline: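 20nM CYP1A2 with 100uM Luciferin-ME (at Km) in 100mM KPO4; compound preincubated 10 min, NADPH regeneration added, 60 min at room temperature. Luciferin quantified by luminescence after detection reagent; normalized to 57 uM furafylline.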

[8] = NFAT Signaling Pathway (AID 444); details: Jurkat NFAT-bla M1, carbachol, beta-lactamase ratio, 5 h;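 note: carbachol stimulus at about its EC50 of 1 µM final; % is set by controls: 0 for no effect and ±100 for the full control effect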
Outline: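 Jurkat cells carrying an NFAT-driven β-lactamase reporter and co-transfected muscarinic M1 receptor were treated with compound plus carbachol (1 uM final, an EC50 level) for 5 h at 37 °C. CCF4 loading followed for 1 h at RT; 460/530 nm ratio gave %activity.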

[9] = Stat Signaling Pathway (AID 446); details: ME-180 (cervical carcinoma) SIE beta-lactamase reporter, IL-6 stimulated, 5 h;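 note: ME-180 cervical cancer cells given 40 pM IL-6 alongside compound; SIE-controlled beta-lactamase reporter measured as 460/530 nm FRET emission ratio; % is set by controls: 0 for no effect and ±100 for the full control effect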
Outline: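 IL-6/STAT signaling read in ME-180 cells via an SIE beta-lactamase reporter. Stimulus was 40 pM IL-6 (its AC50) for 5 hrs, so both activation and inhibition register.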

[10] = biological target: Cytochrome P450 2D6 (Homo sapiens) (UniProt P10635); experiment: qHTS Assay for Inhibitors and Substrates of Cytochrome P450 2D6 (AID 891; active = well fitted curve in the direction sought with a large enough effect; an effect the other way counts as inactive or inconclusive;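 note: luciferin methyl ether substrate demethylated by CYP2D6 with NADPH regeneration; % is set by controls: 0 for no effect and ±100 for the full control effect; nearly all actives have a fitted effect of over 60% in size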); details: recombinant CYP2D6, luciferin-ME EGE luminescence; series mostly up to 11.4 µM
Chain of Cytochrome P450 2D6 (Homo sapiens) (P10635 whole entry, looked up): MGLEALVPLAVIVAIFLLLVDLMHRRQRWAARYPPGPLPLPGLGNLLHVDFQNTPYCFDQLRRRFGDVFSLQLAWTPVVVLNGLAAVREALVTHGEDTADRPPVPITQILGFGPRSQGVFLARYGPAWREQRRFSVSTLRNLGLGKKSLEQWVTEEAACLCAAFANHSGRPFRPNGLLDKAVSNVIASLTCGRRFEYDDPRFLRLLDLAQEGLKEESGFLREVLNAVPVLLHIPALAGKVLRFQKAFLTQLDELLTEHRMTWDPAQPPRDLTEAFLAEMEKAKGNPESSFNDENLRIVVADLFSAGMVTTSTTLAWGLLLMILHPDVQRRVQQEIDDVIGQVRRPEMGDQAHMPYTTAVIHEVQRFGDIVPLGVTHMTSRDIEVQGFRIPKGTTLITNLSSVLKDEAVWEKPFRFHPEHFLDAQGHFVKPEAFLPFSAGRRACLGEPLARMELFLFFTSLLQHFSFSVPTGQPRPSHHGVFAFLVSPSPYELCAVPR
Outline: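 Human CYP2D6 (5 nM) with 30 uM Luciferin-ME EGE (at Km) in 100 mM KPO4, compound preincubated 10 min, then NADPH regeneration system for 60 min at room temperature. Luciferin read by luminescence; normalized to 1.43 uM quinidine.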

[11] = biological target: Cytochrome P450 2C19 (Homo sapiens) (UniProt P33261); experiment: qHTS Assay for Inhibitors and Substrates of Cytochrome P450 2C19 (AID 899; active = well fitted curve in the direction sought with a large enough effect; an effect the other way counts as inactive or inconclusive; note: nearly all actives have a fitted effect of over 60% in size; note: potency is the fitted concentration of half-maximal effect); details: recombinant CYP2C19, luciferin-H EGE luminescence; series mostly up to 11.4 µM
Chain of Cytochrome P450 2C19 (Homo sapiens) (P33261 whole entry, looked up): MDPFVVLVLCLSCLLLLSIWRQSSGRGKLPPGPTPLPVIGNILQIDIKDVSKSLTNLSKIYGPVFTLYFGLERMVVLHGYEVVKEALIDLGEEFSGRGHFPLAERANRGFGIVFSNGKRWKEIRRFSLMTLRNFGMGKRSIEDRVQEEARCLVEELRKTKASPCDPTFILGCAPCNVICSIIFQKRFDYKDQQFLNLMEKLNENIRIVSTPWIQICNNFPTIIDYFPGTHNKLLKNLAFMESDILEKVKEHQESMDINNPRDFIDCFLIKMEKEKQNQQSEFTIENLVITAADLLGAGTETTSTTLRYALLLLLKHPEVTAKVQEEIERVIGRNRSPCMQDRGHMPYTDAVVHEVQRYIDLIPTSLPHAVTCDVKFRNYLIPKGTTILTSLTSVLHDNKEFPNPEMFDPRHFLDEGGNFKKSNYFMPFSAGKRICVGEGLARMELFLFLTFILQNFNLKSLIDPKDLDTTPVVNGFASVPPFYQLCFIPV
Outline: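 In 50mM KPO4, the reaction held 5nM enzyme and KM-level (10uM) Luciferin-H EGE; it ran 60 min at 37C after NADPH regeneration and a 10 min compound preincubation. Luminescence values were scaled to 57uM ketoconazole as complete inhibition.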

[12] = biological target: Cytochrome P450 3A4 (Homo sapiens) (UniProt P08684); experiment: qHTS Assay for Activators of Cytochrome P450 3A4 (AID 885; active = well fitted curve in the direction sought with a large enough effect; an effect the other way counts as inactive or inconclusive; note: nearly all actives have a fitted effect of over 65% in size); details: recombinant CYP3A4, Luciferin-PPXE luminescence, 60 min; series mostly up to 11.4 µM
Chain of Cytochrome P450 3A4 (Homo sapiens) (P08684 whole entry, looked up): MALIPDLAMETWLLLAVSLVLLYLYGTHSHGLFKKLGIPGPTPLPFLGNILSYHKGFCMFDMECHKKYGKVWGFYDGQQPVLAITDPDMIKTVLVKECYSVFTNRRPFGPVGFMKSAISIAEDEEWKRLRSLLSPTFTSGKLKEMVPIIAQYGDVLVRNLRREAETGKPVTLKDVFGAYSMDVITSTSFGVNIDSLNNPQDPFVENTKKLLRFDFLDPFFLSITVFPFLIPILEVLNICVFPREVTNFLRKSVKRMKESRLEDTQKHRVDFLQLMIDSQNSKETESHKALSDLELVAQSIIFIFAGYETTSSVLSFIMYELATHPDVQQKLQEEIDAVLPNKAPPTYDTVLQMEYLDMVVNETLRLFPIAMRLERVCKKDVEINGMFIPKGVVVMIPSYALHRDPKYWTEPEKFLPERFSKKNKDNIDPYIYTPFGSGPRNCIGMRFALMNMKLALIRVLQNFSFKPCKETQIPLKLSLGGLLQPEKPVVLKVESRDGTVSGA
Outline: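 Quantitative HTS format: compounds preincubated with 20nM human CYP3A4 and Luciferin-PPXE substrate at KM, reaction started by NADPH regeneration, stopped after 60 min, luciferase luminescence read 20 min later.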

[13] = at 7.69 µM (top of the series) unless noted

COc1cc(N=Nc2cccc(S(N)(=O)=O)c2)c2ccccc2c1N
inactive: Potency [1] > 11.4 µM | Potency [2] > 46 µM | Potency [3] > 9.22 µM | Potency [4] | Potency [5]

COc1ncc2nc(-c3cc(F)cc(F)c3)c(=O)n(CCc3ccccc3)c2n1
inactive: Potency [1] > 11.4 µM | Potency [2] > 9.22 µM | Potency [3] > 46 µM | Potency [4]

N[C@H](COP(=O)(O)O)C(=O)O
inactive: activity change, negative = inhibition [6, 13] -5.61% [at 38 µM] | Potency [7] | activity change, negative = inhibition [8, 13] 1.24% [at 38 µM] | activity, negative = inhibition [9, 13] 20.2% [at 38 µM] | Potency [2] > 46 µM | Potency [3] > 46 µM | Potency [5] | Potency [10] | Potency [11]

CC(CO)(CO)N=Cc1cc(I)cc(I)c1O
inactive: Potency [1] > 11.4 µM | activity, negative = inhibition [9, 13] -24.6% | Potency [2] > 46 µM | Potency [3] > 9.22 µM | Potency [4] | Potency [5]

O=C(O)[C@@H]1[C@@H](C(=O)NCc2cccnc2)[C@@H]2C=C[C@@H]1O2
inactive: activity change, negative = inhibition [6, 13] 8.06% | activity change, negative = inhibition [7] -0.4% [at 2.29 µM] | activity change, negative = inhibition [8, 13] 2.31% | activity, negative = inhibition [9, 13] 0.333% | Potency [2] > 46 µM | Potency [3] > 9.22 µM | Potency [4] | Potency [5]

C(=C/c1ccccc1)/CN1CCN(C(c2ccccc2)c2ccccc2)CC1
inactive: activity change, negative = inhibition ([6]; at 17.2 µM (top of the series)) -10.7% | activity change, negative = inhibition ([6]; at 38 µM (top of the series)) -3.02% | activity, negative = inhibition ([9]; at 17.2 µM (top of the series)) -6.97% | activity, negative = inhibition ([9]; at 38 µM (top of the series)) 12.7% | Potency [4] | Potency [5]

N=C(N)SCc1cccc(-c2nc3ccccc3c(=O)o2)c1
inactive: activity change, negative = inhibition [6, 13] 0.968% | activity change, negative = inhibition [7] -10.3% [at 2.29 µM] | activity change, negative = inhibition [8, 13] 10.1% | activity, negative = inhibition [9, 13] 2.22% | Potency [2] > 46 µM | Potency [3] > 9.22 µM | Potency [4] | Potency [5]

O=C(O)/C(=C\c1ccccc1)c1ccccc1
inactive: activity change, negative = inhibition [6, 13] 3.72% | Potency [7] | activity change, negative = inhibition [8, 13] 1.44% | activity, negative = inhibition [9, 13] -0.514% | Potency [2] > 46 µM | Potency [3] > 9.22 µM | Potency [4] | Potency [5]

NC(=O)C[C@H](N)C(N)=O
inactive: activity change, negative = inhibition [6, 13] -1.63% | Potency [7] | activity change, negative = inhibition [8, 13] 12.4% | activity, negative = inhibition [9, 13] 2.81% | Potency [2] > 46 µM | Potency [3] > 9.22 µM | Potency [4] | Potency [5]

CC(C)(C)c1ccc([C@@H](O)CCCN2CCC(C(O)(c3ccccc3)c3ccccc3)CC2)cc1
2 µM (active) and inactive: Potency [5]
inactive: activity change, negative = inhibition ([6]; at 17.2 µM (top of the series)) 2.82% | activity change, negative = inhibition ([6]; at 38 µM (top of the series)) 6.21% | activity change, negative = inhibition ([8]; at 17.2 µM (top of the series)) -18.2% | activity change, negative = inhibition ([8]; at 38 µM (top of the series)) -0.347% | activity, negative = inhibition ([9]; at 17.2 µM (top of the series)) -5.86% | activity, negative = inhibition ([9]; at 38 µM (top of the series)) 9.55% | Potency [2] > 46 µM and > 20.6 µM | Potency [3] > 46 µM and > 20.6 µM | Potency [4]

NC1=C2NC=N[C@@H]2N(C/C=C\c2ccccc2)C=N1
inactive: activity change, negative = inhibition [6, 13] 1.36% | activity change, negative = inhibition [7] -12.4% [at 2.29 µM] | activity change, negative = inhibition [8, 13] 4.81% | activity, negative = inhibition [9, 13] 13.2% | Potency [2] > 46 µM | Potency [3] > 9.22 µM | Potency [4] | Potency [5]

O=C(O)c1c(-c2c3ccc(=O)cc-3oc3cc(O)ccc23)cc2ccccc2c1-c1ccccc1
inactive: activity change, negative = inhibition [6, 13] 8.03% | activity change, negative = inhibition [7] -17.6% [at 2.29 µM] | activity change, negative = inhibition [8, 13] 2.16% | activity, negative = inhibition [9, 13] 3.5% | Potency [2] > 46 µM | Potency [3] > 9.22 µM | Potency [4] | Potency [5]

Cc1cc(O)c(C(C)C)cc1C1(c2cc(C(C)C)c(O)cc2C)OC(=O)c2ccccc21
inactive: Potency [1] > 11.4 µM | Potency [2] > 46 µM | Potency [3] > 9.22 µM | Potency [4] | Potency [5] | Potency [12]
active: Potency [11] 3.16 µM

C[N+]1(C)[C@@H]2CC(OC(=O)[C@@H](CO)c3ccccc3)C[C@@H]1[C@H]1O[C@H]12 (stereo partly drawn)
inactive: Potency [1] > 11.4 µM

C[N+]1(NCC[N@@+]2(C)CCc3ccccc3C2)CCCCC1
inactive: activity change, negative = inhibition [6, 13] -4.59% | Potency [7] | activity change, negative = inhibition [8, 13] -23.2% | activity, negative = inhibition [9, 13] 7.24% | Potency [2] > 46 µM | Potency [3] > 9.22 µM | Potency [4] | Potency [5]

NC(=O)c1ncn([C@@H]2O[C@@H](CO)[C@@H](O)[C@H]2O)n1
inactive: activity change, negative = inhibition [6, 13] 18.3% [at 38 µM] | Potency [7] | activity change, negative = inhibition [8, 13] 17% [at 38 µM] | activity, negative = inhibition [9, 13] -14.5% [at 38 µM] | Potency [2] > 46 µM | Potency [3] > 46 µM | Potency [4] | Potency [5]

C=C1CC[C@H](O)C/C1=C/C=C1\CCC[C@]2(C)[C@H]1CC[C@H]2[C@@H](C)CCCC(C)C
inactive: activity change, negative = inhibition [6, 13] -6.4% [at 17.2 µM] | Potency [7] | activity change, negative = inhibition [8, 13] 8.22% [at 17.2 µM] | activity, negative = inhibition [9, 13] -9.36% [at 17.2 µM] | Potency [2] > 20.6 µM | Potency [3] > 20.6 µM | Potency [4] | Potency [5]

O=CN1CCN(C[C@H](O)CN2CCCCC2)CC1
inactive: activity change, negative = inhibition [6, 13] 9% | activity change, negative = inhibition [7] -17.6% [at 2.29 µM] | activity change, negative = inhibition [8, 13] -4.36% | activity, negative = inhibition [9, 13] 8.12% | Potency [2] > 46 µM | Potency [3] > 9.22 µM | Potency [4] | Potency [5]
